Test results reported in PubChem BioAssay AID1159580 (chemical genetic matrix, 2015).
In all, about 5,500 compounds went through this assay and about 2,000 (36%) were called active. About 18% were inconclusive and are not listed. Cut-off read from the data, not from the text of the source: active = normalized growth mostly below about 0.91 (no sharp cut-off); inconclusive = no clear call, values can overlap the other calls; inactive = mostly above about 0.92. This is one part of the list.

Experiment: chemical genetic growth profiling, strain panel (AID 1159580);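 note: tested at 20 µM; growth read once vehicle control cultures reached saturation at 30 °C; 1 = growth at the plate median or of vehicle wells; lower values mean less growth of the strain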
Conditions: growth OD

Measured: normalized growth

CN1C(CC(=O)c2ccccc2)CCCC1CC(O)c1ccccc1 (configuration not stated)
inactive: S. cerevisiae deletion strains, locus YJR075W, strain HOC1, active compounds read low 0.998 | S. cerevisiae deletion strains, locus YKL009W, strain mrt4, active compounds read low 0.994 | S. cerevisiae deletion strains, locus YKL068W, active compounds read low 0.994 | S. cerevisiae deletion strains, locus YKL085W, strain MDH1 (second series), active compounds read low 0.989 | S. cerevisiae deletion strains, locus YKL085W, strain MDH1, active compounds read low 0.989 | S. cerevisiae deletion strains, locus YKL160W, strain elf1, active compounds read low 1 | S. cerevisiae deletion strains, locus YKL190W, strain CNB1, active compounds read low 1.01 | S. cerevisiae deletion strains, locus YKR001C, strain vps1, active compounds read low 1 | S. cerevisiae deletion strains, locus YKR026C, strain gcn3, active compounds read low 0.977 | S. cerevisiae deletion strains, locus YKR091W, strain srl3, active compounds read low 0.975 | S. cerevisiae deletion strains, locus YLL001W, strain dnm1, active compounds read low 0.967 | S. cerevisiae deletion strains, locus YLL026W, active compounds read low 0.98 | S. cerevisiae deletion strains, locus YLL041C, strain sdh2, active compounds read low 0.982 | S. cerevisiae deletion strains, locus YLR027C, strain aat2, active compounds read low 0.965 | S. cerevisiae deletion strains, locus YLR039C, strain RIC1, active compounds read low 1.04 | S. cerevisiae deletion strains, locus YLR058C, strain SHM2, active compounds read low 1.01 | S. cerevisiae deletion strains, locus YLR102C, strain apc9, active compounds read low 0.983 | S. cerevisiae deletion strains, locus YLR113W, strain HOG1, active compounds read low 0.984 | S. cerevisiae deletion strains, locus YLR221C, strain rsa3, active compounds read low 0.99 | S. cerevisiae deletion strains, locus YLR258W, strain gsy2, active compounds read low 0.983 | S. cerevisiae deletion strains, locus YLR262C, strain YPT6 (second series), active compounds read low 0.909 | S. cerevisiae deletion strains, locus YLR262C, strain YPT6, active compounds read low 1.06 | S. cerevisiae deletion strains, locus YLR268W, strain sec22, active compounds read low 0.928 | S. cerevisiae deletion strains, locus YLR320W, strain mms22, active compounds read low 0.979 | S. cerevisiae deletion strains, locus YLR330W, strain CHS5, active compounds read low 1 | S. cerevisiae deletion strains, locus YLR342W, strain FKS1 (second series), active compounds read low 1.03 | S. cerevisiae deletion strains, locus YLR342W, strain FKS1, active compounds read low 0.966 | S. cerevisiae deletion strains, locus YLR357W, strain rsc2, active compounds read low 0.967 | S. cerevisiae deletion strains, locus YLR370C, strain arc18, active compounds read low 0.962 | S. cerevisiae deletion strains, locus YLR371W, strain rom2, active compounds read low 0.984 | S. cerevisiae deletion strains, locus YLR384C, strain iki3, active compounds read low 0.974 | S. cerevisiae deletion strains, locus YLR418C, strain cdc73, active compounds read low 0.957 | S. cerevisiae deletion strains, locus YML016C, strain PPZ1, active compounds read low 1.01 | S. cerevisiae deletion strains, locus YML032C, strain rad52, active compounds read low 0.973 | S. cerevisiae deletion strains, locus YML120C, strain ndi1, active compounds read low 0.977 | S. cerevisiae deletion strains, locus YML124C, strain tub3, active compounds read low 0.988 | S. cerevisiae deletion strains, locus YMR058W, strain fet3, active compounds read low 0.969 | S. cerevisiae deletion strains, locus YMR078C, strain ctf18, active compounds read low 0.991 | S. cerevisiae deletion strains, locus YMR125W, strain sto1, active compounds read low 0.951 | S. cerevisiae deletion strains, locus YMR129W, active compounds read low 0.976 | S. cerevisiae deletion strains, locus YMR205C, strain PFK2, active compounds read low 0.971 | S. cerevisiae deletion strains, locus YMR223W, strain ubp8, active compounds read low 0.993 | S. cerevisiae deletion strains, locus YMR231W, strain pep5, active compounds read low 0.987 | S. cerevisiae deletion strains, locus YMR263W, strain SAP30, active compounds read low 1.01 | S. cerevisiae deletion strains, locus YMR307W, strain GAS1, active compounds read low 1.08 | S. cerevisiae deletion strains, locus YNL067W, strain RPL9B, active compounds read low 0.986 | S. cerevisiae deletion strains, locus YNL071W, strain lat1, active compounds read low 0.975 | S. cerevisiae deletion strains, locus YNL128W, strain TEP1, active compounds read low 1.01 | S. cerevisiae deletion strains, locus YNL153C, strain GIM3, active compounds read low 0.988 | S. cerevisiae deletion strains, locus YNL183C, strain NPR1, active compounds read low 0.924 | S. cerevisiae deletion strains, locus YNL209W, strain ssb2, active compounds read low 0.981 | S. cerevisiae deletion strains, locus YNL233W, strain BNI4, active compounds read low 0.994 | S. cerevisiae deletion strains, locus YNL248C, strain rpa49, active compounds read low 1.01 | S. cerevisiae deletion strains, locus YNL250W, strain rad50, active compounds read low 0.981 | S. cerevisiae deletion strains, locus YNL271C, strain bni1, active compounds read low 0.984 | S. cerevisiae deletion strains, locus YNL298W, strain CLA4, active compounds read low 0.98 | S. cerevisiae deletion strains, locus YNL307C, strain MCK1, active compounds read low 0.992 | S. cerevisiae deletion strains, locus YNL322C, strain KRE1 (second series), active compounds read low 0.985 | S. cerevisiae deletion strains, locus YNL322C, strain KRE1, active compounds read low 1.01 | S. cerevisiae deletion strains, locus YNR049C, strain mso1, active compounds read low 0.973 | S. cerevisiae deletion strains, locus YNR052C, strain pop2, active compounds read low 0.99 | S. cerevisiae deletion strains, locus YOL006C, strain TOP1, active compounds read low 0.939 | S. cerevisiae deletion strains, locus YOL012C, strain htz1 0.951 | S. cerevisiae deletion strains, locus YOL147C, strain pex11, active compounds read low 0.991 | S. cerevisiae deletion strains, locus YOR001W, strain rrp6, active compounds read low 0.997 | S. cerevisiae deletion strains, locus YOR061W, strain CKA2, active compounds read low 1.02 | S. cerevisiae deletion strains, locus YOR069W, strain VPS5, active compounds read low 1.01 | S. cerevisiae deletion strains, locus YOR070C, strain gyp1, active compounds read low 0.971 | S. cerevisiae deletion strains, locus YOR080W, strain dia2, active compounds read low 0.988 | S. cerevisiae deletion strains, locus YOR083W, strain WHI5, active compounds read low 1.01 | S. cerevisiae deletion strains, locus YOR106W, strain vam3, active compounds read low 1 | S. cerevisiae deletion strains, locus YOR136W, strain idh2, active compounds read low 0.993 | S. cerevisiae deletion strains, locus YOR144C, strain elg1, active compounds read low 0.993 | S. cerevisiae deletion strains, locus YOR184W, strain ser1, active compounds read low 0.988 | S. cerevisiae deletion strains, locus YOR231W, strain MKK1, active compounds read low 0.978 | S. cerevisiae deletion strains, locus YOR265W, strain rbl2, active compounds read low 0.973 | S. cerevisiae deletion strains, locus YOR270C, strain vph1, active compounds read low 0.917 | S. cerevisiae deletion strains, locus YOR290C, strain snf2, active compounds read low 0.951 | S. cerevisiae deletion strains, locus YOR316C, strain cot1, active compounds read low 0.99 | S. cerevisiae deletion strains, locus YPL051W, strain arl3, active compounds read low 0.998 | S. cerevisiae deletion strains, locus YPL055C, strain LGE1, active compounds read low 1.01 | S. cerevisiae deletion strains, locus YPL078C, strain atp4, active compounds read low 0.991 | S. cerevisiae deletion strains, locus YPL106C, strain sse1, active compounds read low 0.954 | S. cerevisiae deletion strains, locus YPL240C, strain hsp82, active compounds read low 0.998 | S. cerevisiae deletion strains, locus YPL241C, strain CIN2, active compounds read low 1.01 | S. cerevisiae deletion strains, locus YPL256C, strain CLN2, active compounds read low 0.938 | S. cerevisiae deletion strains, locus YPR119W, strain clb2, active compounds read low 0.992 | S. cerevisiae deletion strains, locus YPR141C, strain kar3, active compounds read low 0.992 | S. cerevisiae deletion strains, locus YPR163C, strain tif3, active compounds read low 0.981 | S. cerevisiae deletion strains, locus YPR167C, strain met16, active compounds read low 0.997 | S. cerevisiae deletion strains, strain wtn01, active compounds read low 0.954 | S. cerevisiae strains, strain wild type, active compounds read low 1.01
